Screen size: about 400,000 compounds; about 13,000 (3.2%) were called active. Another 18% or so got no clear call; they are omitted. Only a selection was taken, and actives are over-represented in it overall. A number with no mark means an inactive call. Calls follow the shape of the dose curve; as a rule, active = well fitted cell-killing curve with a large enough effect; inconclusive = small, poorly fitted or top-dose-only effect, or effect the other way; inactive = flat fitted curve, though single readings scatter.
Experiment: qHTS assay for MDR1-selective chemotherapeutics: Primary screen using the drug-selected MDR subline cells KB-V1; also: nearly all actives have a fitted effect of over 60% in size
Details: KB-V1 MDR cells viability, CellTiter-Glo, 72 h; series mostly up to 46.1 µM; activity change, negative = cytotoxicity: at the top concentration
Outline: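 KB-V1 cells (P-gp-expressing MDR subline of KB-3-1) in phenol-red-free DMEM with 10% FBS were exposed to library compounds over a concentration series for 72 h at 37 degrees C. Viability read by CellTiter-Glo luminescence; concentration-effect curves fitted after normalization.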
% is scaled to controls: 0 for no effect and ±100 for the full control effect; potency is read from the fitted curve at half-maximal effect.

| Compound | activity change, negative = cytotoxicity | Potency |
| --- | --- | --- |
| Cc1cc(C)c2cc(C#N)c(N3CCNCC3)nc2c1 | 0.402% |  |
| CC(C)Oc1ccc(CCc2nnc(SCC(=O)O)n2-c2ccccc2)cc1 | 13.3% |  |
| O=C1NC(c2cccc(Cl)c2)Nc2ccccc21 (stereo not drawn) |  | 8.2 µM (active) |
| COC(=O)c1cc2occc2n1Cc1nc(-c2ccc(C)cc2)oc1C | -14.7% |  |
| Cc1ccc(S(=O)(=O)N2C[C@H]3C(=O)C[C@@H](c4cccc5ccccc45)N(S(=O)(=O)c4ccc(C)cc4)[C@H]3C[C@H]2c2ccc(Cl)cc2)cc1 | 7.7% |  |
| O=c1ccc(S(=O)(=O)N2CCCC2)cn1Cc1nc(-c2ccccc2)no1 | -17.4% |  |
| CNCC(O)CN1CCN(c2ccccc2OC)CC1 (stereo not drawn) | -1.79% |  |
| COc1ccc(S(=O)(=O)N2CCOCC2)cc1NC(=O)CC1CC2CCC1C2 (stereo not drawn) | -15.9% |  |
| CCNS(=O)(=O)c1ccc(CCC(=O)N2CCN(c3ccc(OC)cc3)CC2)cc1 | -7.91% |  |
| Cn1c(=N)n(CC(O)c2ccccc2)c2ccccc21 (stereo not drawn) | 0.812% |  |
| CC(=O)NC(=S)NNC(=O)c1ccc(Br)cc1 | -2.46% |  |
| O=C(NCCCN1CCOCC1)c1ccc(N2CCCC2)c([N+](=O)[O-])c1 | -11.8% |  |
| CC(=O)Nc1nonc1-c1nc2ccccc2n1Cc1ccccn1 | -6.93% |  |
| COCCCNCCOCCOc1ccc(Cl)cc1Br | -3.06% |  |
| CCOC(=O)C1=CCC(c2ccc(F)cc2)N(S(=O)(=O)c2ccc(C)cc2)C1 (stereo not drawn) | -0.713% |  |
| CCCCc1c(-c2ccc(Cl)cc2)ncn1CCc1ccccc1OC |  | 13 µM (active) |
| O=S(=O)(Nc1ccc2nc(-c3cccc(Cl)c3)oc2c1)c1ccccc1 | 2.99% |  |
| COC(=O)CN(c1nc(C)c(Cl)c(OC)n1)S(=O)(=O)c1ccc(C)cc1 |  | 13 µM (active) |
| Cc1nc2c(OCC(=O)C(C)(C)C)cccn2c1N(C)Cc1cccs1 | -14.1% |  |
| CC(C)n1ncc2c(C(=O)N3CCN(Cc4cccs4)CC3)cc(C3CC3)nc21 | -27.5% |  |
| c1ccc2c(CSCc3nc4ccccc4[nH]3)cccc2c1 |  | 20.6 µM (active) |

| Compound | activity change, negative = cytotoxicity | Potency |
| --- | --- | --- |
| CC(=O)c1ccc(NC(=O)c2ccc3c(Cl)c4c(nc3c2)CCCC4)cc1 |  | 16.4 µM (active) |
| CN(Cc1ccc(C(F)(F)F)cc1)C(=O)[C@H]1O[C@@H](n2cnc3c(N)ncnc32)[C@H](O)[C@@H]1O | -2.71% |  |
| c1c2c(cc3sc(N4CCCCC4)nc13)OCCO2 |  | 20.6 µM (active) |
| CN(C(=O)COC(=O)CNC(=O)C12CC3CC(CC(C3)C1)C2)c1ccccc1 | -4.54% |  |
| CC1(C(=O)NS(=O)(=O)c2cccc(F)c2)CCN1C(=O)c1cccc2ccccc12 (stereo not drawn) | 5.37% |  |
| CCCCCCN1C[C@H](O)[C@@H](n2cc(C3CC3)nn2)C[C@@H]1c1ccc(Cl)cc1 | 0% |  |
| CCN(CCO)C(=S)Nc1cc(C(=O)OC)ccc1C(=O)OC | -19.1% |  |
| Cc1ccccc1S(=O)(=O)NC(=O)C1(C)CCN1C(=O)C1(c2ccc(Cl)cc2)CC1 (stereo not drawn) | 19.1% |  |
| COc1ccc(C(=O)Nc2cc(C)ccc2NC(=O)COc2ccccc2)cc1 | -2.79% |  |
| CCOC(=O)c1c(C)[nH]c(C)c1C(=O)COC(=O)/C=C/c1cccc([N+](=O)[O-])c1 | 7.85% |  |
| Cc1nc(C(F)(F)F)ccc1C(=O)N1CCC1(C)C(=O)NS(=O)(=O)c1ccccc1Cl (stereo not drawn) | 0.0203% |  |
| CCOC(=O)COc1ccc([N+](=O)[O-])cc1 | -5.01% |  |
| CCOC(=O)[C@]12CCCC=C1N(Cc1ccc3c(c1)OCO3)C(=O)[C@H](CC(=O)N1CCN(C(=O)c3ccco3)CC1)C2 | 0% |  |
| O=C(Nn1cnc2ccccc2c1=O)c1ccccc1 | -7.07% |  |
| CN(C)Cc1cn(-c2ccccc2)nc1-c1ccccc1 | -7.78% |  |
| CCCC(C(=O)n1nc(C)cc1C)C(NS(=O)(=O)c1ccc(C)cc1)c1ccccc1 (stereo not drawn) |  | 23.1 µM (active) |
| Cn1c(=O)n(C)c2cc(/C=N/NC(=O)c3cccc(Br)c3)ccc21 | -0.491% |  |
| O=C(Nc1ncccc1O)c1ccc(C(=O)c2ccccc2)cc1 |  | 23.1 µM (active) |
| C=CCN(CC=C)S(=O)(=O)c1ccc(C(=O)Nc2nc3c(s2)CCc2ccccc2-3)cc1 | -28.4% |  |
| O=C(CSc1oc(-c2ccccc2)nc1S(=O)(=O)c1ccc(Br)cc1)NC1CCCCC1 | 2.61% |  |
| O=C(/C=C\c1ccc2c(c1)OCO2)NC1(C(=O)Nc2ccc3c(c2)OCCO3)CCCCC1 | 0.694% |  |

| Compound | activity change, negative = cytotoxicity | Potency |
| --- | --- | --- |
| COC(=O)[C@]12CCCCC=C1N(Cc1cccc3ccccc13)C(=O)[C@H](CC(=O)N1CCOCC1)C2 | -6.11% |  |
| CSCCC(NC(=O)c1ccccc1)C(=O)N1CCN(Cc2ccc(Cl)cc2)CC1 (stereo not drawn) |  | 18.4 µM (active) |
| Nc1c(C(=O)NCc2ccccc2)nnn1Cc1cccc(Cl)c1 |  | 9.2 µM (active) |
| O=C1CC(c2ccccc2)CC2=C1C(c1ccco1)n1nc(C(F)(F)F)nc1N2 (stereo not drawn) | 0% |  |
| CCOC(=O)C1CCCN(C(=O)c2cccc3ccccc23)CC1 (stereo not drawn) | 2.97% |  |
| Cc1ccc2nc(-c3ccc(O)cc3)c(Nc3ccc4c(c3)OCO4)n2c1 | 12.8% |  |
| CC(=O)N1C[C@@H](CO)[C@@H](N(C)C(=O)c2ccco2)C[C@H]1c1ccccc1 | 12.2% |  |
| CCc1cccc(CC)c1N1C(=O)CC(Sc2ccccc2N)C1=O (stereo not drawn) |  | 6.51 µM (active) |
| COc1cccc(C(O)c2nc(-c3ccc(C)c(C)c3)cs2)c1 (stereo not drawn) | -4.18% |  |
| CC(C)c1cc(C(N)=O)c(NC(=O)c2cccc(COc3ccc(Br)cc3)c2)s1 |  | 20.6 µM (active) |
| CSCCC(c1nnnn1Cc1ccccc1)N1CCN(C/C=C/c2ccccc2)CC1 (stereo not drawn) | -8.22% |  |
| COC(=O)N(C)C[C@@H]1OCc2cnnn2CCCC(=O)N([C@@H](C)CO)C[C@@H]1C | 0.072% |  |
| O=C1O/C(=C\c2ccc(O)cc2)C(O)=C1c1ccc(O)cc1 | -8.38% |  |
| O=[N+]([O-])c1ccccc1OCCCCN1CCCCC1 | -24.1% |  |
| Cc1onc(NC(=O)c2ccc([N+](=O)[O-])o2)c1Br | 0% |  |
| COc1cc(C(=O)N2CCOC23CCN(Cc2ccccc2)CC3)cc(OC)c1OC | -15.3% |  |
| O=[N+]([O-])c1cc(C(F)(F)F)ccc1NN=C1CCCC1 | 28.7% |  |
| COc1ccc(-c2ccc(C(=O)NCCN3CCOCC3)c3occc23)c(C)c1 | 0% |  |
| CS(=O)(=O)Nc1ccc(C2=NN(S(C)(=O)=O)C(c3cccs3)C2)cc1 (stereo not drawn) | -6.25% |  |
| Cc1ccc(-c2cnc(C(O)c3cccc(C)c3C)[nH]2)cc1 (stereo not drawn) | 0.531% |  |
| Oc1ccccc1-c1nc(/C=C/c2ccc(F)cc2)no1 | 1.77% |  |

Reference: PubChem BioAssay AID1347076 (National Center for Advancing Translational Sciences (NCATS), 2019)
